# Source: PubChem BioAssay
# A selection: hits, their analogues and other compounds. The true share with any hit is near 21%.
# DRD3 antagonist: qHTS of D3 Dopamine Receptor Antagonist: qHTS | D(3) dopamine receptor (Homo sapiens), P35462 | D3R cells, DiscoveRx beta-arrestin luminescence, antagonist mode; hits give low values | max response, negative = inhibition, % | 360,000 tested, 2.5% active; in the data active = max response below about -50%; inconclusive = no clear call, values can overlap the other calls; also: % is scaled to controls: 0 for no effect and ±100 for the full control effect
# Target sequence (P35462 whole entry, looked up): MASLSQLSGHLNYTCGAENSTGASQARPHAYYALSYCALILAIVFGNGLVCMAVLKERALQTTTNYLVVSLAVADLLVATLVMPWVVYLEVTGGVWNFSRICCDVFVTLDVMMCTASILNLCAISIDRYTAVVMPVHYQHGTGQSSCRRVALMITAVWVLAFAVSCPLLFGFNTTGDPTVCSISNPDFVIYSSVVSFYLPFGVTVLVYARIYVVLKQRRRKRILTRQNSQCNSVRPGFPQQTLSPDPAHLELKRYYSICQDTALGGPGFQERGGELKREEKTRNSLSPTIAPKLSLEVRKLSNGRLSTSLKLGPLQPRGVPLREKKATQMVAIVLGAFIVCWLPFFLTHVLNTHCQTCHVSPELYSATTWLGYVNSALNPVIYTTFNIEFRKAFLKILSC
#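 Cells expressing the human receptor were seeded at 1500 cells/well, incubated overnight at 37 degrees C in 5% CO2, then exposed to library compounds with dopamine controls for 90 minutes at 37 degrees C before luminescent detection.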
# DT40 TDP1 no CPT: qHTS for Inhibitors of human tyrosyl-DNA phosphodiesterase 1 (TDP1): qHTS in cells in absence of CPT; Potency, µM (series often up to 46.2 µM), inactives show at the top dose activity change, negative = growth inhibition, hits mostly inhibitors; DT40 Tdp1-/- hTDP1 cells, no CPT, ATP luminescence, 48 h; 420,000 tested, 15% active; also: potency is read from the fitted curve at half-maximal effect; % is scaled to controls: 0 for no effect and ±100 for the full control effect; nearly all actives have a fitted effect of over 55% in size
#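 Readout: luminescence from CellTiter-Glo after 30 min in the dark at RT. Cells: DT40 Tdp1-/- with stable hTDP1, 400/well. Exposure: compounds alone, ≥48 hr, 37 °C.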
# IL-1B inflam inh: qHTS for Inhibitors of Inflammasome Signaling: IL-1-beta AlphaLISA Primary Screen; activity change, % at 57.5 µM; THP-1 LPS/ATP IL-1B secretion, AlphaLISA, 16 h; hits give low values; AID 743279, 2014; 360,000 tested, 4.7% active; in the data active = activity change below about -50%; inconclusive = mostly about -30% to -49%; also: % is scaled to controls: 0 for no effect and ±100 for the full control effect
#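 Secreted IL-1B measured by AlphaLISA bead assay after 16 h compound exposure of THP-1 cells; compounds (final up to 57.5 uM) added 1 h before LPS (250 ng/mL) and ATP (1.25 mM) stimulation; lower signal means less secretion.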
# DT40 TDP1 CPT: qHTS for Inhibitors of human tyrosyl-DNA phosphodiesterase 1 (TDP1): qHTS in cells in presence of CPT; chicken DT40 Tdp1-/-;hTDP1 cells + 20 nM CPT, ATP luminescence, 48 h; Potency, µM (highest dose often 46.2 µM), for inactives: at the highest dose activity change, negative = growth inhibition, actives largely listed as inhibitors; 420,000 tested, 12% active; also: potency is read from the fitted curve at half-maximal effect; % is scaled to controls: 0 for no effect and ±100 for the full control effect; nearly all actives have a fitted effect of over 55% in size
#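 Chicken DT40 Tdp1-/- cells complemented with human TDP1, 400 cells/well, exposed to compounds plus 20 nM camptothecin for at least 48 h at 37 C; viability read as ATP content by CellTiter-Glo luminescence.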
# D3 ag: qHTS of D3 Dopamine Receptor Agonist: qHTS; D3R DiscoveRx beta-arrestin cells, luminescence, 90 min; 410,000 tested, 0.58% active; max activation, %; D(3) dopamine receptor (Homo sapiens), P35462; in the data active = max activation above about 30%; also: 0% is about no effect
#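 Cells at 1500/well, incubated overnight, then treated with pinned compounds (dopamine as control) for 90 min at 37 degrees C. DiscoveRx reagent added for 30 - 60 minutes at room temperature; luminescence read.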
# ClpP mod: qHTS Assay for Activators of ClpP; ATP-dependent Clp protease proteolytic subunit (Bacillus subtilis (strain 168)), P80244; purified B. subtilis ClpP, FRET peptide cleavage, 20 min; Potency, µM (doses to about 57.5 µM), without a hit: at the top dose activity change, negative = active; 340,000 tested, 1.9% active; AID 651965, 2013; active = well fitted falling curve with a large enough effect; inconclusive = small, poorly fitted or top-dose-only effect; inactive = no such curve, though single readings can be large or run the other way; also: potency is read from the fitted curve at half-maximal effect; the source files actives as falling curves though it sought activators and does not explain the sign; nearly all actives have a fitted effect of over 65% in size
# Target sequence (P80244 whole entry, looked up): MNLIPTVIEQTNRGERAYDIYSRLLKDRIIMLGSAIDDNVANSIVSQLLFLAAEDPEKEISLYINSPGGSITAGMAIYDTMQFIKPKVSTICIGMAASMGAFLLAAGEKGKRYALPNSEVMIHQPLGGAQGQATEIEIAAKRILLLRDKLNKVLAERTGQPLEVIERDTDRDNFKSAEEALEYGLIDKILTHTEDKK
#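 Buffer: 100 mM Tris/HCl pH8, 100 mM KCl, 0.05% low protease BSA, 2.5% glycerol, 0.01% Tween-20. ClpP 10 microg/mL final; 20 min RT; delta FRET normalized to ADEP and DMSO controls.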
# Starred values were filed as active, the others as inactive; ? = inconclusive; nt = not tested or not shown; [ ] = remark or other dose. Unless noted, calls follow the shape of the dose curve; as a rule, active = well fitted inhibition curve with a large enough effect; inconclusive = small, poorly fitted or top-dose-only effect; inactive = flat fitted curve, though single readings scatter.
SMILES,DRD3 antagonist,DT40 TDP1 no CPT,IL-1B inflam inh,DT40 TDP1 CPT,D3 ag,ClpP mod
CC(=O)NC1=C(NC2CCS(=O)(=O)C2)C(=O)c2ccccc2C1=O (configuration not stated),-3.7,11.6µM*,22.1,10.3µM*,-14.8,-3.1%
COc1cc(OC)cc(C(=O)Nc2ccc(S(=O)(=O)Nc3ccccn3)cc2)c1,-5.9,-21.5%,11.5,-3.2%,-14.4,nt
COc1ccc(-c2cn(/N=C/c3ccc(Cl)cc3Cl)c(N)n2)cc1,-19.1,?,-66.4*,23.1µM*,-20.6,1.3%
Cc1ccccc1NC(=O)c1sc2nc3c(cc2c1N)CN(Cc1ccccc1)CC3,nt,18.4µM*,nt,?,0.8,-11.3%
CCOC(=O)c1ccc(Nc2nc3ccc(C(=O)c4ccccc4)cc3n3c(C)nnc23)cc1,nt,-18.4%,nt,-22.0%,-4.6,-2.2%
CCOC(=O)c1nn(-c2ccccc2)c2nc(-c3ccc(OC)cc3)c(C#N)c(=O)n12,6.7,-18.0%,15.5,-23.9%,5.4,-7.8%
COC(=O)N1C(=O)[C@](c2ccccc2)(C2CCCC2)N1C(=O)OC,-23.5,?,-95.6*,?,-7.1,-2.8%
COc1ccccc1/C=C/CN1CCCC(CO)(CCc2ccccc2)C1 (configuration not stated),-95.6*,?,-93.9*,20.6µM*,-23.3,nt
CCOC(=O)c1cnc(SCC(=O)N2CCOCC2)nc1N,-4.7,-12.7%,-9.2,-7.5%,-2.0,nt
COc1ccccc1N1C(=N)S/C(=C\c2ccc(-c3ccccc3C(=O)O)o2)C1=O,-3.5,-14.0%,16.4,-1.7%,-7.0,2.5%
O=S(c1ccccc1O)S(=O)c1ccccc1O (configuration not stated),-21.2,5.17µM*,?,5.8µM*,-10.0,nt
Cc1ccc(S(=O)(=O)NC(=O)C2(C)CCN2C(=O)CC2CCCCC2)nc1 (configuration not stated),-28.1,0.2%,7.2,1.8%,-2.9,-3.3%
COc1ccc(-c2nc3sc(CCNC(=O)c4cccc(C(F)(F)F)c4)c(C)n3n2)cc1,nt,?,nt,?,5.0,1.4%
Cc1cc(=O)n2nc(N3CCC(C(=O)Nc4ccc(C(C)C)cc4)CC3)sc2n1,nt,?,nt,?,3.8,-2.9%
CCOc1ccc(NC(=O)CSc2nc3ccccc3c(=O)n2CCC(=O)NC2CCCCC2)cc1,nt,-7.6%,nt,-14.5%,0.7,-1.2%
Cn1cc(CN2CCC(Oc3ccc(C(=O)N4CCCC4)cc3)CC2)cn1,0.0,-10.0%,-1.4,-15.2%,-1.0,0.3%
C=CCn1cccc(C(=O)Nc2ccc(N(C)C)cc2)c1=O,-21.2,0.9%,0.0,-6.6%,-9.2,0.8%
Cc1cc(O)cc(O)c1C(=O)Cc1cscn1,16.1,?,2.5,-24.3%,0.3,28.2µM*
CC1(C)C[C@@H]2C[C@@](C)(CN2C(=O)c2ccccc2)C1,82.9,14.6µM*,15.0,?,-3.4,-2.4%
CCOC(=O)c1c(-c2cc(OC)c(OC)c(OC)c2)csc1N,0.0,?,24.8,23.1µM*,-7.5,-0.2%
O=C(c1cc(Br)c(Br)s1)N1CCN(C/C=C/c2ccccc2)CC1,-78.2*,-15.7%,-7.3,4.2%,2.9,-2.6%
Clc1ccc2nc(-c3cccc(Br)c3)c(Cc3ccccc3)n2c1,3.4,?,67.1,-21.0%,2.4,-27.4%
O=C(Nc1ccc(O)c(-c2nc3ccccc3s2)c1)c1cc(=O)c2ccccc2o1,-11.6,8.2µM*,7.6,9.2µM*,15.1,-2.4%
O=C(COc1ccccc1)N1c2ccccc2Sc2ccccc21,-21.7,-49.2%,-0.5,-37.2%,-14.5,15.8µM*
COc1ccc(OC)c(-c2csc(NC(=O)c3ccc(OCC4CCCO4)cc3)n2)c1 (configuration not stated),24.2,?,26.2,?,2.8,-7.7%
SMILES,DRD3 antagonist,DT40 TDP1 no CPT,IL-1B inflam inh,DT40 TDP1 CPT,D3 ag,ClpP mod
COc1cccc(-c2nc(=S)c3c(o2)CCCC3)c1,8.3,-18.7%,-10.2,-12.7%,-2.5,1.4%
COC(=O)/C(=C\c1cc(OC)c(OC)c(OC)c1)c1nc2ccccc2[nH]1,-11.2,16.4µM*,-99.0*,?,7.2,-0.5%
O=C(COc1ccc(S(=O)(=O)N2CCOCC2)cc1)NC1CC1,-16.3,-13.9%,-15.6,-3.5%,-6.4,nt
COc1ccc(CNCCC(c2ccc(OC)cc2)c2ccccc2OC)cc1 (configuration not stated),1.5,6.51µM*,-83.1*,18.4µM*,-10.0,nt
CC(NC(=O)c1cccnc1)C(c1ccccc1)N1CCN(C)CC1 (configuration not stated),3.8,6.7%,18.7,0.8%,-7.4,1.1%
COc1ccc(NC(=O)c2cccc(N3C(=O)NC4CC3(C)Oc3ccccc34)c2)cc1 (configuration not stated),25.0,?,-14.5,?,8.2,0.9%
C=CCn1c(SCC(=O)N(C)C2CCS(=O)(=O)C2)nnc1-c1ccccc1 (configuration not stated),-14.5,-12.7%,0.0,-14.3%,-7.6,nt
CCOC(=O)C1CCCN(S(=O)(=O)c2ccc3c4c2CC(=O)N4CC(C)S3)C1 (configuration not stated),45.4,18.4µM*,15.8,?,-6.2,-5.4%
O=C(CN1C(=O)NC2(CCCC2)C1=O)OCCOc1cccc(Br)c1,4.1,?,-60.1*,?,1.3,nt
Brc1ccc(N=NNc2ccccc2)cc1,0.0,-28.6%,11.2,-23.9%,8.6,nt
CC(C)N1C(=O)S/C(=C\c2ccc(-c3ccc(Cl)c(C(=O)O)c3)o2)C1=O,?,?,-2.8,?,-3.1,-1.0%
COCCN(CC(=O)Nc1cccc(C)c1C)C(=O)Cc1ccsc1,2.6,-22.9%,0.3,2.0%,5.1,-3.4%
Cc1ccc(C(=O)NNC(=O)c2ccccc2O)cc1S(=O)(=O)N1CCCCC1,8.7,?,38.4,16.4µM*,3.5,0.6%
CCSc1ccc([C@@H]2[C@@H]3C(=O)N(C)C(=O)[C@@H]3[C@]3(C(=O)OC)CCCCN23)cc1,10.0,?,?,16.4µM*,2.5,-2.3%
Cc1cc(NCCOCCO)n2ncc(-c3ccc(Cl)cc3)c2n1,12.7,-24.5%,-4.3,1.9%,1.6,?
COC(=O)c1ccccc1NC(=O)CSc1nc(C)c(Cl)c(C)c1C#N,nt,-25.2%,nt,-18.4%,-22.3,?
COc1ccccc1CSc1nc2n(n1)C(c1ccccc1)C(C(=O)Nc1ccc(C)cc1)=C(C)N2 (configuration not stated),nt,23.1µM*,nt,16.4µM*,-9.7,-6.0%
c1ccc(C[C@H]2CNCCN2CCCCC2CCCCC2)cc1,0.0,?,-80.2*,?,0.0,0.3%
